Only some compounds are listed: those with a hit (about 1.8% of all), similar ones and a draw of the others.
ERAP1 HTS inh – inhibitors of human ERAP1 aminopeptidase. inhibition, % at 10.7 µM. recombinant ERAP1, Leu-AMC fluorescence, 60 min. hit rate 0.15% among 340,000. Q9NZ08. AID 652197;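 active means mean replicate inhibition of at least 30%, or all replicates individually reaching that 30% level; inactive means mean below 30% and not every replicate reaching it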;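 further: 0% = neutral control wells and 100% = L-leucinethiol positive control wells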
ERp5 block – inhibitors of human ERp5 | AID 651711 | ERp5 insulin aggregation, absorbance 650 nm, 90 min | hit rate 0.05% among 350,000 | inhibition, % at 9.99 µM | Q15084;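 active means mean replicate inhibition above about 25%, with every replicate also reaching it, limit read from the data, passing the limit was not always enough; inconclusive means only one of those two criteria met; inactive means neither criterion met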
Target sequence (Q15084 whole entry, looked up): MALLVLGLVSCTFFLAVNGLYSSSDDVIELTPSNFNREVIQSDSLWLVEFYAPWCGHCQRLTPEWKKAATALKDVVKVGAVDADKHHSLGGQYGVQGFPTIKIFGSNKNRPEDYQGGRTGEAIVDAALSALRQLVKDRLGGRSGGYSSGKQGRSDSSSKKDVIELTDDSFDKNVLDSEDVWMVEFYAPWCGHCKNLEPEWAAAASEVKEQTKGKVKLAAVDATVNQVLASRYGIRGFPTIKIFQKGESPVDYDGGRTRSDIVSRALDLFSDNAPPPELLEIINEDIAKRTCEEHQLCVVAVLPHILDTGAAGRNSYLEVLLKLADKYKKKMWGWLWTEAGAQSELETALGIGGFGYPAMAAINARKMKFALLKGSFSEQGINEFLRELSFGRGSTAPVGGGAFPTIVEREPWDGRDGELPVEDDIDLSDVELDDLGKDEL
MLL AF4-AF9 inh – inhibitors of human MLL-AF4/AF9 interaction; inhibition, % at 10 µM; AID 651704; hit rate 0.47% among 350,000; P42568; AlphaScreen, biotin-AF4 peptide binding to FLAG-AF9;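 active means every replicate reaching a set inhibition limit, whatever the replicate mean, cut at about 25% in these data; inconclusive means mean inhibition reaches that limit but some replicates miss it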;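 further: 0% = plate neutral control median and 100% = total signal loss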
DENV2 CPE rescue – DENV2-induced cell death inhibition; DENV2-infected cells, cytopathic effect rescue, plate reader; CPE inhibition, % at 9.99 µM; hit rate 1.7% among 350,000; in the data active means CPE inhibition above about 20%, passing the limit was not always enough; inconclusive means no clear call, values can overlap the other calls; tested in BHK-21 cells;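 further: 0% = median of neutral control wells and 100% = median of positive control wells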
PDI turbidity – inhibitors of human protein disulfide isomerase | AID 588391 | PDI insulin aggregation turbidity, A650, 90 min | P07237 | inhibition, % at 10 µM | hit rate 0.052% among 350,000;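 active means mean inhibition across replicates of 30% or more, whatever share of single replicates reach that level; inconclusive means mean inhibition below 30% while every single replicate reaches 30%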
* = called active by the depositor; ? = inconclusive; . = not tested or not shown.

SMILES | ERAP1 HTS inh | ERp5 block | MLL AF4-AF9 inh | DENV2 CPE rescue | PDI turbidity
Cc1ccc(NC(=O)c2ccc(NCCN)c([N+](=O)[O-])c2)cc1Cl | -1.2 | -4.1 | 8.2 | 14.5 | -7.8
C[C@@H]1CCCCO[C@@H](CN(C)C(=O)Cc2ccccc2)[C@@H](C)CN([C@H](C)CO)C(=O)c2cc(NS(=O)(=O)c3ccc(F)cc3)ccc2O1 | -0.7 | -1.7 | 0.1 | -8.7 | .
C[C@H](CO)N1C[C@H](C)[C@H](CN(C)S(C)(=O)=O)Oc2ccc(NC(=O)Nc3ccc(C(F)(F)F)cc3)cc2C1=O | -0.9 | -6.5 | -0.4 | -1.3 | .
CCC(=O)N1CC2(C1)[C@@H](c1ccccc1)[C@H](CO)N2C(=O)c1cccnc1 | -2.4 | -1.0 | -2.1 | 72.4* | .
C[C@H]1CN([C@@H](C)CO)C(=O)Cc2cc(N(C)C)ccc2O[C@H]1CN(C)Cc1ccccc1 | 0.6 | 1.7 | 1.8 | 2.4 | .
C[C@@H]1CCCCO[C@@H](CN(C)C(=O)Cc2ccccc2)[C@H](C)CN([C@H](C)CO)C(=O)c2cc(NS(=O)(=O)c3ccc(Cl)cc3)ccc2O1 | 4.3 | 1.6 | -3.6 | 85.3* | .
COc1cccc(-c2cnc3c(c2)C(=O)N([C@@H](C)CO)C[C@H](C)[C@@H](CN(C)Cc2ccc(C(=O)O)cc2)O3)c1 | -3.8 | 2.0 | -2.7 | -5.4 | .
CCOC(=O)[C@]12CCCC=C1N(CCC1=CCCCC1)C(=O)[C@H](CC(=O)NCc1ccc(OC)c(OC)c1)C2 | -0.3 | 5.0 | . | 38.0* | .
COc1ccc(NC(=O)N(C)C[C@H]2OCCCC[C@H](C)Oc3ccc(NS(=O)(=O)c4c(C)noc4C)cc3C(=O)N([C@@H](C)CO)C[C@H]2C)cc1 | . | . | . | 3.4 | .
O=C(C[C@H]1C=C[C@@H](NS(=O)(=O)c2ccccc2)[C@H](CO)O1)NCc1ccc(Cl)c(Cl)c1 | -0.6 | 3.1 | -0.2 | -0.5 | .
CCN(C(=O)COC(=O)c1cnc(C)cn1)C1CCS(=O)(=O)C1 (configuration not stated) | 69.0* | 2.3 | 1.0 | -6.1 | 1.6
CCN1CCN(Cc2ccc(NC(=O)c3ccc(C)c(NC(=O)c4nccn4C)c3)cc2C(F)(F)F)CC1 | . | -0.8 | 4.2 | -23.1 | -3.9
COc1ccc(NC(=O)Nc2ccc3c(c2)C(=O)N([C@H](C)CO)C[C@@H](C)[C@@H](CN(C)S(=O)(=O)c2cccs2)OCCCC[C@H](C)O3)cc1 | -4.8 | 1.9 | -1.9 | 1.4 | .
CC(C)c1cn([C@H]2C[C@@H]3O[C@H](CO)CC[C@@H]3O[C@@H]2CCc2ccc(-c3ccccc3)cc2)nn1 | 5.7 | 3.2 | -1.9 | -3.0 | .
CCN1CCN(Cc2ccc(NC(=O)c3ccc(C)c(NC(=O)c4cc(-c5ccc(Br)cc5)n[nH]4)c3)cc2C(F)(F)F)CC1 | -1.5 | 0.4 | 3.1 | 36.4* | -0.7
C[C@@H]1CCCCO[C@@H](CN(C)Cc2ccncc2)[C@H](C)CN([C@H](C)CO)C(=O)c2cc(NS(=O)(=O)c3ccc(F)cc3)ccc2O1 | -0.5 | 1.4 | 4.2 | -1.9 | .
COCCNC(=O)C[C@H]1C[C@H]2c3cc(NC(=O)CN(C)C)ccc3O[C@H]2[C@H](CO)O1 | -2.6 | 3.5 | 0.9 | -5.2 | .
OC(CN1CCN(c2cccc(Cl)c2)CC1)c1ccc(F)cc1 (configuration not stated) | 0.7 | 3.8 | 1.1 | 48.9* | 15.4
N=C1/C(=C\c2ccc(-c3ccc(C(=O)O)cc3)o2)C(=O)N=C2SC=C(c3ccccc3)N12 | 3.1 | 0.2 | -4.3 | 5.6 | 3.1
CC(=O)N1[C@@H]2Cn3c(ccc(-c4ccccc4)c3=O)[C@H]1[C@@H](C(=O)N1CCN(C)CC1)[C@@H]2CO | 0.6 | 0.1 | 0.3 | 11.1 | .
CCOC(=O)/C=C/c1cccc(C)c1O | -4.2 | -0.8 | . | -2.0 | .
CCN1C(=O)[C@H]2[C@@H](c3ccc(OC)cc3)N3C(=O)CN(CCOC)C(=O)[C@@]3(C)[C@H]2C1=O | 3.4 | -2.8 | -5.3 | 98.4* | -4.2
CCOc1ccc(NS(=O)(=O)c2cc(C(=O)N3CCC3)ccc2Cl)cc1 | 1.2 | 11.0 | -1.6 | 46.8* | -0.7
CO[C@@H]1CN(C)C(=O)c2cc(NC(=O)C3CCOCC3)ccc2OC[C@@H](C)N(C(=O)Nc2ccc(C(F)(F)F)cc2)C[C@H]1C | 1.0 | 4.2 | -0.8 | 7.9 | .
COC(=O)Cc1[nH]nc2c1C(c1cc(OC)c(OC)c(OC)c1)C(C#N)=C(N)O2 (configuration not stated) | -0.5 | 4.1 | 2.8 | 1.1 | -1.7
SMILES | ERAP1 HTS inh | ERp5 block | MLL AF4-AF9 inh | DENV2 CPE rescue | PDI turbidity
CN(C)CCCN(C(=O)c1ccc2ccccc2c1)c1nc2cc3c(cc2s1)OCO3 | -1.1 | 1.9 | 33.5* | 0.8 | 7.0
CC1(C(=O)Nc2cccc(C(F)(F)F)c2)Cc2c(-c3cccc(C(N)=O)c3)ccnc2O1 (configuration not stated) | -4.6 | 5.7 | 0.6 | -1.7 | 5.6
C[C@H]1CN([C@@H](C)CO)C(=O)c2cc(NC(=O)C3CCCCC3)ccc2O[C@@H]1CN(C)Cc1ccc2c(c1)OCO2 | -0.2 | 0.2 | -0.2 | 2.8 | .
COc1ccc(S(=O)(=O)N2CC[C@@H]3[C@@H](CO)Nc4ccc(-c5ccc(C#N)cc5)cc4[C@@H]32)cc1 | -2.8 | -0.8 | -21.4 | 7.2 | .
COc1cc2nc(N(CCCN(C)C)C(=O)c3ccc(C(=O)c4ccccc4)cc3)sc2cc1OC | 5.7 | -3.0 | 28.4* | 1.0 | 9.8
CC=Cc1ccc2n(c1=O)C[C@@H]1[C@@H](CO)[C@H](C(=O)NC3Cc4ccccc4C3)N(CC3CC3)[C@H]21 (mixture of isomers) | -0.7 | -0.3 | 3.3 | 75.4* | .
CS(=O)(=O)Nc1ccc2c(c1)[C@H]1C[C@H](CC(=O)O)O[C@@H](CO)[C@H]1O2 | -0.2 | -6.3 | -2.5 | 24.9* | .
CC(=O)N1[C@H](CO)[C@@H](c2ccc(-c3cccc(F)c3)cc2)[C@H]1CNC(=O)C1CC1 | . | . | . | 124.2* | .
C[C@@H]1CCCCO[C@H](CN(C)C(=O)Nc2ccc(C(F)(F)F)cc2)[C@H](C)CN([C@@H](C)CO)C(=O)c2cc(NS(=O)(=O)c3ccccc3)ccc2O1 | -4.1 | -3.5 | 0.0 | 39.8* | .
CC(=O)NC[C@H]1[C@@H](c2ccc(-c3ccccc3F)cc2)[C@@H](CO)N1C(C)=O | 2.7 | -1.3 | 0.5 | 41.4* | .
CCOc1ccc(CCN2C(=S)N([C@@H](CC(C)C)CN3CCCC3CN3C(=S)NC[C@@H]3Cc3ccc(O)cc3)C[C@@H]2Cc2ccc(O)cc2)cc1 (some centres not stated) | 0.6 | 3.5 | 3.7 | 31.3* | 25.1
O=C(C[C@H]1CC[C@H]2[C@@H](COC[C@@H](O)CN2C(=O)Nc2ccc(Cl)c(Cl)c2)O1)NCc1ccc(Cl)cc1 | -0.9 | 0.1 | 0.1 | 28.9* | .
C[C@@H]1CN([C@H](C)CO)C(=O)Cc2cc(NC(=O)Nc3ccc4c(c3)OCO4)ccc2O[C@@H]1CN(C)CC1CCCCC1 | 0.6 | -3.7 | 7.0 | 1.9 | .
CO[C@H]1CN(C)C(=O)c2cc(NC(=O)CC(F)(F)F)ccc2OC[C@H](C)N(C(C)=O)C[C@@H]1C | 1.8 | -4.8 | -9.0 | -6.1 | .
C[C@@H]1CCCCO[C@@H](CN(C)C(=O)Nc2ccc(F)cc2)[C@H](C)CN([C@H](C)CO)C(=O)c2cc(NC(=O)Nc3ccc(F)cc3)ccc2O1 | 2.4 | -0.3 | 1.8 | 64.7* | .
